Assay outcomes from PubChem.
Six1-Eya2 inh – qHTS Assay for Inhibitors of the Six1/Eya2 Interaction; activity change, % (no concentration beside the values); AlphaScreen GST-Six1/His-Eya2 binding, biochemical; hits give low values; actives 0.56% (n = 360,000); AID 651725, 2012; Homeobox protein SIX1 (Homo sapiens) + Protein phosphatase EYA2 (Homo sapiens), …
Target sequence (O00167 whole entry, looked up): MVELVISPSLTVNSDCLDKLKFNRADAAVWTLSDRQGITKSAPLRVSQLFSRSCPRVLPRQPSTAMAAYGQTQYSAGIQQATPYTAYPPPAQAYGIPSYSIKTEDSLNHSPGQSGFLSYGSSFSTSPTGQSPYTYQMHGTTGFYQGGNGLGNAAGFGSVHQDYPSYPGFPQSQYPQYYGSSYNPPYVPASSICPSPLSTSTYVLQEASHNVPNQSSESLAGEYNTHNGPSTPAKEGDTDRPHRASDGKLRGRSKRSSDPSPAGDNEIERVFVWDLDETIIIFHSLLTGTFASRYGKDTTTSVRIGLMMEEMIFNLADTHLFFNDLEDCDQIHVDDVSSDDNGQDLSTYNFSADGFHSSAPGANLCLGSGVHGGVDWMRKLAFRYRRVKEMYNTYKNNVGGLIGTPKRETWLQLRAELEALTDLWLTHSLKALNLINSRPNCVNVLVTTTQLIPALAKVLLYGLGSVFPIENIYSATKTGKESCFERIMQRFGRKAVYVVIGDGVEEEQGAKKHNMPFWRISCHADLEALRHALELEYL
Target sequence (Q15475 whole entry, looked up): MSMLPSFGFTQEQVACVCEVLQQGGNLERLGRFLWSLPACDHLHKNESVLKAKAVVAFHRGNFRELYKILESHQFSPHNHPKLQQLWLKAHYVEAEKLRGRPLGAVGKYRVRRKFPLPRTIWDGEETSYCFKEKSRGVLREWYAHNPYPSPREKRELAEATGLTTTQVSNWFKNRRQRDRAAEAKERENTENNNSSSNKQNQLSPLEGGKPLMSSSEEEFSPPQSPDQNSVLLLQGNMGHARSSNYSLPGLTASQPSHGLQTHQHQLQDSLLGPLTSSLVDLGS
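Six1/Eya2 binding was read as AlphaScreen signal after compounds were pinned into GST-Six1 plus His-tagged Eya2 (5X stock 250/500 nM) in pH 8.0 Tris/NaCl/TCEP buffer, beads added, then incubated 1 h, 37 C, dark.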
KDM4E inh – qHTS Assay for Inhibitors of Human Jumonji Domain Containing 2E (JMJD2E). JMJD2E catalytic domain, FDH-coupled NADH fluorescence (FDH is formaldehyde dehydrogenase). Potency, µM (top dose mostly 57.1 µM), inactives show at the top dose activity change, negative = inhibition, actives largely listed as inhibitors. actives 1.6% (n = 230,000). AID 2147, 2009; active = well fitted inhibition curve with a large enough effect, not every such curve was filed as active; inconclusive = small, poorly fitted or top-dose-only effect, or another doubt; inactive = no such curve, though single readings can be large or run the other way;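 note: potency is the fitted concentration of half-maximal effect; 0% = wells with enzyme and -100% = buffer wells without enzyme; nearly all actives have a fitted effect of over 50% in size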
CtBP-E1A blk – qHTS Assay for Inhibitors of the CtBP/E1A Interaction. actives 0.49% (n = 340,000). CtBP / adenovirus E1A interaction (AlphaScreen). AlphaScreen GST-E1A/His-CtBP binding, 1536-well; hits give low values. AID 651724, 2012. activity change, % (test concentration not listed)
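AlphaScreen with 125 nM GST-E1A and 125 nM His-CtBP (5X stocks) in Tris pH 8.0, 300 mM NaCl, BSA, Tween 20, TCEP. Compounds preincubated 2 h at 37 deg C, then glutathione donor/nickel acceptor beads added for 1 h at 37 deg C in dark.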
L3MBTL1 block – qHTS Assay for the Inhibitors of L3MBTL1 | Lethal(3)malignant brain tumor-like protein 1 (Homo sapiens), Q9Y468 | AlphaScreen L3MBTL1–H3K9me1 peptide binding | Potency, µM (top dose mostly 57.1 µM), for the others: top-dose activity, negative = inhibition, actives largely listed as inhibitors | actives 0.66% (n = 230,000); active = well fitted inhibition curve with a large enough effect; inconclusive = small, poorly fitted or top-dose-only effect; inactive = no such curve, though single readings can be large or run the other way; note: potency is the fitted concentration of half-maximal effect; nearly all actives have a fitted effect of over 60% in size
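AlphaScreen proximity signal between nickel-chelate acceptor and streptavidin donor beads (final 10 ug/mL) reports binding of 50 nM L3MBTL1 to 75 nM biotin-H3 K9me1 peptide; complex incubated with compounds 30 min at room temperature; cefsulodin titration as control.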
Starred values were filed as active, the others as inactive; ? = inconclusive; . = no result shown; ! = a repeat was not active; [ ] = another dose, or the depositor's remark. Only a selection was taken, and hits are over-represented in it overall. Cut-off read from the data, not from the text of the source, unless noted: active = activity change below about -65%; inconclusive = mostly about -30% to -63%; inactive = weaker than that. Unless noted, % is set by controls: 0 for no effect and ±100 for the full control effect.

SMILES | Six1-Eya2 inh | KDM4E inh | CtBP-E1A blk | L3MBTL1 block
Cc1ccc(C(=O)N/C(=C\c2ccco2)C(=O)N2CCCCC2)cc1 | 4 | . | -2 | .
Cc1ccc(OCc2csc(N)n2)cc1 | 4 | -3% | 6 | .
COc1ccc(Br)cc1C(=O)CCC(=O)OCC(=O)Nc1cc(C(N)=O)cc(C(N)=O)c1 | ? | . | -70* | -11%
O=C(N/N=C/C(Br)=C\c1ccccc1)c1cccs1 | -11 | -20% | -81* | -3%
O=C(O)CCC/C=C\C[C@H]1C(=O)C[C@@H](O)[C@@H]1/C=C/[C@@H](O)CCc1ccccc1 | . | 2% | . | .
COC(=O)CCC(=O)OC1(C)C(=O)C2=CN(C(CO)CO)C(c3ccc(OC)cc3)=CC2=C(Br)C1=O (stereo not drawn) | . | 5µM* | . | .
Cc1ccc(C(=O)NC(=S)c2c(C)cc3ccccn23)cc1 | -76* | . | -22 | .
COc1cc(Br)c(Br)cc1N | 8 | 0% | . | 3.5µM*
COc1ccc2[nH]c3c(c2c1)CCN1C(=O)C(CC(=O)NCc2ccco2)C[C@H](C(=O)N2CCOCC2)[C@@]31C (stereo partly drawn) | -7 | . | -3 | -5%
NC(Cc1ccc(F)cc1)c1csc(Nc2cc(Oc3ccccc3)ncn2)n1 (stereo not drawn) | -19 | . | -26 | .
COc1ccc2nc(-c3ccccn3)[nH]c2c1 | -24 | . | -21 | .
CCOC(=O)N1CCN(c2cc(NCCC(=O)O)c3c4c(onc24)-c2ccccc2C3=O)CC1 | -69* | -23% | -70* | 8.9µM*
CC(C)(C)c1ccc2c(c1)OC(C(=O)N/N=C\c1ccc(-c3cccc(C(=O)O)c3)o1)CO2 (stereo not drawn) | -16 | ? | 7 | 16µM*
CC(=NNc1nc2ccccc2s1)c1ncccn1 | -92* | . | 0 | .
CCC(NC(C)C)C(O)c1ccc(O)c(O)c1 (stereo not drawn) | 6 | 13µM* | 6 | -4%
O=C(Oc1ccc(C(=S)N2CCOCC2)cc1Cl)c1ccccc1F | -10 | . | . | -9%[2.29 µM]
CN(C)C(CNC(=O)c1sc2ccccc2c1Cl)c1ccco1 (stereo not drawn) | -11 | . | -7 | .
Cc1cc(SCC(=O)N/N=C/c2ccc(O)c(O)c2O)c(C)cc1Br | ? | 10µM* | ? | .
COc1cc(/C=N/NC(=O)CN(Cc2ccco2)S(=O)(=O)c2ccccc2)ccc1O | -82* | 5% | -92* | 0%
CCn1c(/C=C/c2ccc(O)c(O)c2)nc2ccccc2c1=O | -30 | . | . | 20µM*
O=C(N/N=C/c1cn(Cc2cccc(F)c2)c2ccccc12)c1cc(O)cc(O)c1 | -75* | . | -72* | .
CCCCC[C@H](O)/C=C/[C@H]1OC(O)C[C@H](O)[C@@H]1C/C=C\CCCC(=O)O (stereo partly drawn) | . | -4% | . | .
N#Cc1nc(-c2ccco2)oc1N1CCC(C(N)=O)CC1 | -4 | 3.5µM* | 11 | .
O=c1c(-c2ccc(O)cc2)coc2cc(OC3OC(CO)C(O)C(O)C3O)cc(O)c12 (stereo not drawn) | 4 | 2% | 6 | 29%
COc1cccc(N=Nc2ccc3cccnc3c2O)c1 | -91* | . | . | .
SMILES | Six1-Eya2 inh | KDM4E inh | CtBP-E1A blk | L3MBTL1 block
CCOC(=O)/C(N=Nc1sc(C(=O)OCC)c(C)c1C(=O)OCC)=C(\C)O | . | -1% | . | -4%
Cc1[nH]c2ccccc2c1/C=C/c1cc[n+](C)cc1 | -2 | 3% | -3 | 3%
O=C(O)COc1ccccc1/C=N/NC(=O)c1cc(-c2ccc(F)cc2)nc2ccccc12 | -72* | -21% | ? | 2%
CC(Cc1ccc(O)c(O)c1)(NN)C(=O)O (stereo not drawn) | . | 2.2µM* | . | .
COCCN1C(=O)N[C@@H](c2cccc(C(F)(F)F)c2)C(C(C)=O)=C1C | . | 9% | . | .
CCOc1ccc(S(=O)(=O)N2CCN(C)CC2)cc1NC(=O)c1ccccc1F | -69* | . | 1 | .
O=C(COC(=O)Cn1cnc2ccccc21)Nc1ccc(OC(F)F)cc1 | 2 | . | 0 | 5%
COc1ccc(/C=N/N=C2/CC(C)(C)Cc3n[nH]c(=O)cc32)cc1 | 1 | 32µM* | 3 | -10%
CC1(C(=O)NS(=O)(=O)c2ccc(Cl)cc2)CCN1C(=O)CCc1cccs1 (stereo not drawn) | 1 | . | 7 | .
